Calls of active or inactive are those of the source. Rule for the calls: active = hit-call score of the fitted dose curve at least 0.9, where 1 is the maximum; inactive = score below 0.9.

19 molecules from PubChem BioAssay (EPA / NIEHS) can be followed below.

Test [1] can be described thus: ATG_ISRE_CIS: Attagene CIS-FACTORIAL HepG2 Assay for human Interferon Regulatory Factor 1 (IRF1) binding to an Interferon-Stimulated Response Element (ISRE) (AID 2282948). Particulars: HepG2 ISRE cis-reporter (Attagene), mRNA transcription readout; actives raise or lower the signal. A digest of the protocol:
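Read-out: fluorescent RT-PCR products resolved by capillary electrophoresis, reporting endogenous transcription factor activity via ISRE-driven reporter mRNA in transfected HepG2 cells dosed for 24 h; gain or loss fitted relative to DMSO.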

Test [2] can be described thus: ATG_M_32_CIS: Attagene CIS-FACTORIAL HepG2 Assay for M32 Transcription Factor (Internal Marker) (AID 2282949).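 Note: background control marker of the multiplexed CIS panel rather than a real target.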 The following applies: HepG2 Attagene cis-factorial M32 reporter, mRNA; actives raise or lower the signal. Put shortly: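 HepG2 transfectants (cis-regulated reporter transcription units) dosed 24 h. Reporter mRNA by RT-PCR plus CE, analysed as gain or loss relative to DMSO.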

The nature of test [3]: ATG_M_06_CIS: Attagene CIS-FACTORIAL HepG2 Assay for M06 Transcription Factor (Internal Marker) (AID 2282950). Particulars: HepG2 Attagene CIS-FACTORIAL M06 internal marker reporter; actives raise or lower the signal. A digest of the protocol:
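Fluorescence-labelled RT-PCR products from cis-promoter reporter units, cut with HpaI and resolved by capillary electrophoresis, give the signal. Cells are human HepG2, dosed for 24 h. Serves as background control, fitted relative to DMSO.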

Test [4] concerns the target Hypoxia-inducible factor 1-alpha (Homo sapiens) (UniProt Q16665). Briefly: ATG_HIF1a_CIS: Attagene CIS-FACTORIAL HepG2 Assay for human Hypoxia Inducible Factor 1 (HIF1A) (AID 2282951). The following applies: HepG2 Attagene cis-factorial HIF1a reporter transcription; actives raise or lower the signal. Put shortly:
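Cis-element reporter constructs were transiently transfected into HepG2 cells, which were treated for 24 h; reporter RNA was reverse-transcribed, amplified, labelled and resolved by capillary electrophoresis.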

Test [5] concerns the target Hepatocyte nuclear factor 6 (Homo sapiens) (UniProt Q9UBC0). Nature of the test: ATG_HNF6_CIS: Attagene CIS-FACTORIAL HepG2 Assay for human Hepatocyte Nuclear Factor 6 (HNF6) (AID 2282952). The following applies: HepG2 Attagene cis-factorial HNF6 reporter transcription; actives raise or lower the signal. A digest of the protocol: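 Endogenous transcription factor activity in human HepG2 liver cells was captured through cis-regulated reporter constructs. After 24 h treatment, reporter mRNA was measured by RT-PCR with capillary electrophoresis, and activity was fitted in both directions relative to DMSO.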

Test [6] can be described thus: ATG_MRE_CIS: Attagene CIS-FACTORIAL HepG2 Assay for human Metal Responsive Element (MRE) (AID 2282954). The following applies: HepG2 MRE cis-reporter transcription, Attagene multiplex; actives raise or lower the signal. Put shortly:
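Endogenous MRE-dependent transcription read as reporter mRNA in transiently transfected human HepG2 cells at 24 h. RNA reverse-transcribed, PCR-amplified, labelled and resolved by capillary electrophoresis; gain or loss relative to DMSO.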

A short description of test [7]: ATG_PBREM_CIS: Attagene CIS-FACTORIAL HepG2 Assay for human Phenobarbital-responsive Enhancer Module (PBREM) (AID 2282955). Particulars: HepG2 PBREM cis-reporter, Attagene multiplexed transcription; actives raise or lower the signal. A digest of the protocol: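 Multiplexed cis-reporter readout in human hepatoma HepG2 cells; PBREM-regulated transcript quantified after 24 h exposure by fluorescent RT-PCR fragment analysis. Signal changes up or down fitted relative to DMSO.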

For test [8], the target named is Paired box protein Pax-6 (Homo sapiens) (UniProt P26367). Nature of the test: ATG_Pax6_CIS: Attagene CIS-FACTORIAL HepG2 Assay for human Paired Box 6 (PAX6) (AID 2282956). The following applies: HepG2 CIS-FACTORIAL PAX6 reporter transcription, RNA readout; actives raise or lower the signal. Put shortly:
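Readout: reporter transcript fluorescence after RT-PCR and capillary electrophoresis. Cells: HepG2, transiently transfected with cis-regulated MRTUs. Exposure 24 h. Gain or loss of signal fitted bidirectionally relative to DMSO.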

The nature of test [9]: ATG_PXRE_CIS: Attagene CIS-FACTORIAL HepG2 Assay for human Pregnane X Receptor Element (PXRE) (AID 2282957). The following applies: HepG2 Attagene CIS-FACTORIAL PXRE reporter, mRNA; actives raise or lower the signal. Put shortly:
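Endogenous transcription factor activity in HepG2 was gauged through induction of reporter mRNA driven by a cis-regulating promoter element, sampled 24 h post-treatment. Activity was fitted in both directions against DMSO negative control.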

Test [10] has as its target Heat shock factor protein 1 (Homo sapiens) (UniProt Q00613). Briefly: ATG_HSE_CIS: Attagene CIS-FACTORIAL HepG2 Assay for human Heat Shock Transcription Factor 1 (HSE) (AID 2282953). Particulars: HepG2 HSE cis-reporter, Attagene RNA transcription; actives raise or lower the signal. A digest of the protocol: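 After a 24 h incubation with test chemical, transfected HepG2 cells were harvested for RNA; reporter transcripts were measured by RT-PCR and capillary electrophoresis. Values reflect gain or loss of signal relative to DMSO.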

Chain of Heat shock factor protein 1 (Homo sapiens) (Q00613 whole entry, looked up): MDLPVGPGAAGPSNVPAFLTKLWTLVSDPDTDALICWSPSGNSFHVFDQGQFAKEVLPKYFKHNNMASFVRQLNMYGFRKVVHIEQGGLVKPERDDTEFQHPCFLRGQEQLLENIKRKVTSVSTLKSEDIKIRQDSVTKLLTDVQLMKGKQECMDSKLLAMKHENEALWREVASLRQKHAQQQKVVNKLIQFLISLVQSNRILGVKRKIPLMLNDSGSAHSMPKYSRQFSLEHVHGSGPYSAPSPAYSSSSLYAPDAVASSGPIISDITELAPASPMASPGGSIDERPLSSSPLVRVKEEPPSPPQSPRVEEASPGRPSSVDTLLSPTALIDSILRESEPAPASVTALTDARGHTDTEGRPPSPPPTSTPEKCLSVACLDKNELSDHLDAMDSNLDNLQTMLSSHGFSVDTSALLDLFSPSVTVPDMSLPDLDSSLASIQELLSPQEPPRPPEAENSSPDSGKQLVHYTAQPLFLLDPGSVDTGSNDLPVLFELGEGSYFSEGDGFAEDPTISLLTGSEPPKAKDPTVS
Chain of Paired box protein Pax-6 (Homo sapiens) (P26367 whole entry, looked up): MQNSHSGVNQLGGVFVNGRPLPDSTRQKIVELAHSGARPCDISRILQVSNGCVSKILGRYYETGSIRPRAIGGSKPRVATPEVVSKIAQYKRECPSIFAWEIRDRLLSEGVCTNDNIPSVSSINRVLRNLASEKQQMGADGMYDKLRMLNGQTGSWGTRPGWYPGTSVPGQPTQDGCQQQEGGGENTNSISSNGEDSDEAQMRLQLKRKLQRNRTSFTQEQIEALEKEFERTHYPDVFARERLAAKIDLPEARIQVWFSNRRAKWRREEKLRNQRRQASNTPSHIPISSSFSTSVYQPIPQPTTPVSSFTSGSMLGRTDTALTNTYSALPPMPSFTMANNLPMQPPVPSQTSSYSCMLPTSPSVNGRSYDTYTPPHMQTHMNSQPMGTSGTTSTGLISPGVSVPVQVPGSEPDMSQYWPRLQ
Chain of Hepatocyte nuclear factor 6 (Homo sapiens) (Q9UBC0 whole entry, looked up): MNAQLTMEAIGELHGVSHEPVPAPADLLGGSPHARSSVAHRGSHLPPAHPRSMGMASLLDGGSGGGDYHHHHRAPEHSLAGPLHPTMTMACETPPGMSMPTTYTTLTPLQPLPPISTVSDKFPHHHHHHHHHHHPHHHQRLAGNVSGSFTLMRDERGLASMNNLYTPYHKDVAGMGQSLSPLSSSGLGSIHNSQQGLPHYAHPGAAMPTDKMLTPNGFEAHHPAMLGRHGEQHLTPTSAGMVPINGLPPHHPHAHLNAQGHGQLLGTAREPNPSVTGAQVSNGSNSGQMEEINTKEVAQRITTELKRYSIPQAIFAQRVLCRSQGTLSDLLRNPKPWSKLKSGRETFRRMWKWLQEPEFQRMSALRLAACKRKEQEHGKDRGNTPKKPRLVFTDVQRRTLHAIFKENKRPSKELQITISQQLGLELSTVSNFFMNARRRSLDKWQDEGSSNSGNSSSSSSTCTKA
Chain of Hypoxia-inducible factor 1-alpha (Homo sapiens) (Q16665 whole entry, looked up): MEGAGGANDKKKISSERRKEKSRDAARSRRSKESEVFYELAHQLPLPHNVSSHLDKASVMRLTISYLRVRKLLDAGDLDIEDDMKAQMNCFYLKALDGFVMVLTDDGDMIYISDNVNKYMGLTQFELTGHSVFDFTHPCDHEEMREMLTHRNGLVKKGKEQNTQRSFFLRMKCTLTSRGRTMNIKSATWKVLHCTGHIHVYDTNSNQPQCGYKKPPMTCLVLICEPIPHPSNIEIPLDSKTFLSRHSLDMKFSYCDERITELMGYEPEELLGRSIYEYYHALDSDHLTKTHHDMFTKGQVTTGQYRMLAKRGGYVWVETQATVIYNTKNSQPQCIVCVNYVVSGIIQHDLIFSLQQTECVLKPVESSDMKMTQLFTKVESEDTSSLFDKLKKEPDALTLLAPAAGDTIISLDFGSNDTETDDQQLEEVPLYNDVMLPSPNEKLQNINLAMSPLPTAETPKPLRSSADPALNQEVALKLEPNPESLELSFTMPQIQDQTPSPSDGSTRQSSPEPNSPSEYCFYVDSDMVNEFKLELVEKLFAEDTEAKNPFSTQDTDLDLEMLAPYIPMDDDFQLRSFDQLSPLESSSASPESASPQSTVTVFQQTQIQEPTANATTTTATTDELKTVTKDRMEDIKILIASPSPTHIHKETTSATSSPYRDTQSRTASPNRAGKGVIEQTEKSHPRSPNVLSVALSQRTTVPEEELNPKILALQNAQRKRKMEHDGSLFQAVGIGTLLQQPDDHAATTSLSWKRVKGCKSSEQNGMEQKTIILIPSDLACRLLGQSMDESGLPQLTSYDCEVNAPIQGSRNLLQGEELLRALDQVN

For the molecule `N#Cc1ccccn1`, the result in test [1], in test [2], in test [3], in [4], in test [5] and in test [6] was inactive. Further, the result in test [7], in test [8] and in test [9] was inactive.
The term AC50 denotes the midpoint of the concentration-response curve, whichever way the signal moves. Turning to `C(=NC1CCCCC1)=NC1CCCCC1`, the AC50 in test [1] is 17.7 µM (active); in test [6], 33.4 µM (active); in test [7], 8.4 µM (active). The call in test [2], in test [3], in test [4], in test [10], in test [8] and in test [9] was inactive.
For the molecule `Nc1ncc([N+](=O)[O-])s1`, the call in test [1], in [2], in [3], in test [4], in test [5] and in test [10] was inactive. In addition, the molecule was called inactive in test [6], in test [8] and in test [9].
Turning to `CCOC(=O)CP(=O)(OCC)OCC`, the molecule was classed as inactive in [1], in [2], in [3], in test [5], in test [10] and in [6]. In addition, the call in test [8] was inactive. The AC50 in test [4] is 0.0931 µM (active); in [9], 100 µM (active).
Consider `O=C/C=C/c1ccccc1`, for which the molecule was called inactive in test [1], in test [2], in [3], in test [4], in [10] and in test [6]. Also, the outcome in test [7] and in [8] was inactive. Also, in test [9], the AC50 is 9.96 µM (active).
Consider `CN(CCCC(=O)c1cccnc1)N=O`, for which the result in test [1], in test [2], in test [3], in test [4], in [10] and in [6] was inactive. Further, the result in test [7] and in [8] was inactive. In [9], the AC50 was 27.2 µM (active).
For `C1CCC(NC2CCCCC2)CC1`, the result in [1], in test [2], in test [3], in test [4], in test [10] and in test [6] was inactive. In addition, the outcome in test [7] and in test [8] was inactive. The AC50 in test [9] is 16.7 µM (active).
Consider `O=C1C(Cl)=C(Cl)C(=O)c2ccccc21`, for which the outcome in test [1], in test [2], in test [3], in [4], in [6] and in test [8] was inactive. Moreover, the result in test [9] was inactive. Also, the AC50 in test [10] is 13.6 µM (active).
For `Nc1ccc(Cl)cc1C(=O)c1ccccc1`, the result in [1], in test [2], in [3], in test [4] and in [10] was inactive. In addition, the figures for the AC50 in test [6], in test [8] and in test [9] were 25.6 µM (active), 29.6 µM (active) and 6.6 µM (active), respectively.
On to `CC(C#N)CCC#N` (centres undefined), for which the outcome in test [1], in test [2], in test [3], in [4], in [5] and in test [10] was inactive. For the same molecule, the molecule was classed as inactive in [6], in test [8] and in test [9].
In the case of `CC(=[OH+])/C=C(/C)[O-].CC(=[OH+])/C=C(/C)[O-].CC(=[OH+])/C=C(/C)[O-].[Al]`, the molecule was called inactive in test [1], in [2], in test [3], in test [4], in test [5] and in test [10]. Also, the molecule was called inactive in [6], in test [8] and in [9].
`CC(C)c1ccc(CO)cc1`: the outcome in [1], in test [2], in test [3], in test [4], in test [5] and in test [10] was inactive. Moreover, the molecule was called inactive in test [6], in [8] and in test [9].
Take `CC(C)(c1ccccc1)c1ccc(O)c(C(C)(C)c2ccccc2)c1`: the call in test [1], in [2] and in test [3] was inactive. Also, the AC50 in test [4] was 11.1 µM (active); in test [10] it was 17.9 µM (active); in [6], 13.3 µM (active); in [7] it was 0.42 µM (active); in [8] it was 12.7 µM (active); in [9], 0.156 µM (active).
For the molecule `CCCCC(CC)CO[N+](=O)[O-]` (centres undefined), the call in [1], in test [2], in [3], in test [10], in test [6] and in test [8] was inactive. Further, in test [9], the call was inactive. In addition, the values for the AC50 in test [4] and in test [5] were 4.37 µM (active) and 151 µM (active), respectively.
As to `COS(=O)(=O)c1ccc(C)cc1`, the outcome in test [1], in test [2], in test [3], in [4], in test [5] and in test [10] was inactive. The molecule was called inactive in [6], in test [8] and in test [9].
Regarding `OCC(O)CCl` (centres undefined), the call in test [1], in test [2], in [3], in test [4], in test [10] and in [6] was inactive. Moreover, the result in test [7], in test [8] and in [9] was inactive.
In the case of `Fc1ccc(C2(Cn3cncn3)OC2c2ccccc2Cl)cc1` (centres undefined), the call in test [1], in test [2], in test [3], in test [5], in test [10] and in test [6] was inactive. For the same molecule, the outcome in test [7] and in test [8] was inactive. In [9], the AC50 is 3.04 µM (active).
For `ClCc1cccnc1`, the molecule was called inactive in test [1], in [2], in test [3], in test [5], in test [10] and in [7]. Further, the call in test [9] was inactive. In addition, the AC50 in [6] is 45.9 µM (active); in test [8] it was 75.4 µM (active).
For `CCOP(=S)(OCC)Oc1nc(Cl)c(Cl)cc1Cl`, the results for the AC50 in test [1], in test [6] and in [9] were 27.2 µM (active), 100 µM (active) and 5.24 µM (active), respectively. The call in test [2], in test [3], in test [5], in test [10], in test [7] and in [8] was inactive.
